# From PubChem BioAssay (NCATS)
# Results filed as inconclusive are left out. Entries that show only a call come without a potency. The source made the active and inactive calls. Unless noted, the call rests on the fitted dose curve.
# Tests used:
# [1] = target: Androgen receptor (Homo sapiens) (UniProt P10275); assay: qHTS assay for small molecule antagonists of androgen receptor signaling (AID 588516; active means well fitted curve in the direction sought with a large enough effect in the signal ratio, with a control signal flat, not every such curve was filed as active; the % refers to the signal ratio; further: potency means the concentration at half of the fitted maximal effect)
# In short: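 AR-UAS-bla GripTite HEK 293 cells (2000/well) treated with compound titrations plus 10 nM R1881 for 16 h at 37C. Beta-lactamase read by CCF4 FRET (460/530 nm); IC50 from Hill fits, normalized to R1881 and DMSO control wells.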
# [2] = target: Glucocorticoid receptor (Homo sapiens) (UniProt P04150); assay: qHTS assay for small molecule agonists of glucocorticoid receptor signaling (AID 588532; active means well fitted curve in the direction sought with a large enough effect in the signal ratio, with a control signal flat; the % refers to the signal ratio); settings: HeLa MMTV-bla, beta-lactamase ratio, agonist, 18 h; stronger effect = higher value; percent of dexamethasone control, DMSO zero
# In short: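 Quantitative HTS using CellSensor MMTV-bla HeLa cells in charcoal/dextran-treated serum; compounds tested up to 92 uM. After 18 h at 37 C, CCF4 dye reported reporter induction.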
# [3] = target: Glucocorticoid receptor (Homo sapiens) (UniProt P04150); assay: qHTS assay for small molecule antagonists of glucocorticoid receptor signaling (AID 588533; active means well fitted inhibition curve with a large enough effect in the signal ratio, with a control signal flat, not every such curve was filed as active; the % refers to the signal ratio;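 further: cells stimulated with 2 nM dexamethasone as agonist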)
# In short: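 Antagonist-mode qHTS: compound titrations added to GRE-bla HeLa cells, then dexamethasone 2 nM final; 18 h, 37 C. CCF4 FRET fluorescence normalized to dexamethasone and DMSO; IC50 from Hill fit.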
# [4] = qHTS assay for small molecule antagonists of peroxisome proliferator-activated receptor delta signaling (AID 588535; active means well fitted inhibition curve with a large enough effect in the signal ratio, with a control signal flat, not every such curve was filed as active; the % refers to the signal ratio;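 on max response: cells co-treated with a PPAR-delta agonist as stimulator during compound exposure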); settings: HEK293T PPARd-UAS-bla, beta-lactamase FRET ratio, 18 h; 460 nm channel
# In short: (§1)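 Titrations were run on PPAR-delta-UAS-bla HEK293T cells in charcoal/dextran-stripped serum, incubated 18 h at 37 C. CCF4 fluorescence (460/530 nm) after 2 h RT; Hill equation yields IC50 and maximal response.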
# [5] = target: Peroxisome proliferator-activated receptor delta (Homo sapiens) (UniProt Q03181); assay: as above
# In short: as §1
# [6] = target: Peroxisome proliferator-activated receptor gamma (Homo sapiens) (UniProt P37231); assay: qHTS assay for small molecule agonists of peroxisome proliferator-activated receptor gamma signaling (AID 588536; active means well fitted curve in the direction sought with a large enough effect in the signal ratio, with a control signal flat, not every such curve was filed as active; the % refers to the signal ratio)
# In short: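 Cells were plated and held 6–6.5 h at 37 C, then compounds were added as a titration series. After a further 16 h, CCF4 dye was loaded for 2 h at room temperature and emission at 460/530 nm recorded.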
# [7] = target: Vitamin D3 receptor (Homo sapiens) (UniProt P11473); assay: qHTS assay for small molecule antagonists of vitamin D receptor signaling (AID 588541);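 further: receptor activated by calcitriol during compound treatment; series mostly up to about 77 µM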
# In short: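 Antagonist-mode beta-lactamase reporter assay: HEK293T VDR-UAS-bla cells were exposed to titrated compound alongside 1-alpha,25-dihydroxyvitamin D3 at 3 nM final for 16 h. Values were normalized to the 50 nM agonist control and DMSO basal, with IC50 and efficacy from Hill equation fits.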
# [8] = target: Vitamin D3 receptor (Homo sapiens) (UniProt P11473); assay: qHTS assay for small molecule agonists of vitamin D receptor signaling (AID 588543)
# In short: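 VDR-UAS-bla HEK293T cells, 2000/well, 2% charcoal-stripped FBS; compound titration 16 h at 37 C; CCF4 beta-lactamase ratio read. Normalized to 50 nM 1-alpha,25-dihydroxyvitamin D3 (100%) and DMSO; Hill fit gives EC50, efficacy.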
# [9] = qHTS assay for small molecule agonists of retinoid X receptor alpha signaling (AID 588544); settings: HEK293T RXRa-UAS-bla, beta-lactamase reporter, 18 h; 530 nm emission
# [10] = target: Androgen receptor (Homo sapiens) (UniProt P10275); assay: qHTS assay for small molecule agonists of androgen receptor signaling (AID 588515; active means well fitted curve in the direction sought with a large enough effect in the signal ratio, with a control signal flat; the % refers to the signal ratio); settings: AR-UAS-bla HEK293, beta-lactamase ratio, agonist 16 h; stronger effect = higher value
# In short: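 Stimulation of an AR-responsive β-lactamase reporter in GripTite HEK293 cells was measured after 16 h compound exposure at 37 °C, via CCF4 fluorescence after 2 h RT. EC50 from Hill fits, normalized to R1881 at 30 nM.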
# Vitamin D3 receptor (Homo sapiens), sequence (P11473 whole entry, looked up): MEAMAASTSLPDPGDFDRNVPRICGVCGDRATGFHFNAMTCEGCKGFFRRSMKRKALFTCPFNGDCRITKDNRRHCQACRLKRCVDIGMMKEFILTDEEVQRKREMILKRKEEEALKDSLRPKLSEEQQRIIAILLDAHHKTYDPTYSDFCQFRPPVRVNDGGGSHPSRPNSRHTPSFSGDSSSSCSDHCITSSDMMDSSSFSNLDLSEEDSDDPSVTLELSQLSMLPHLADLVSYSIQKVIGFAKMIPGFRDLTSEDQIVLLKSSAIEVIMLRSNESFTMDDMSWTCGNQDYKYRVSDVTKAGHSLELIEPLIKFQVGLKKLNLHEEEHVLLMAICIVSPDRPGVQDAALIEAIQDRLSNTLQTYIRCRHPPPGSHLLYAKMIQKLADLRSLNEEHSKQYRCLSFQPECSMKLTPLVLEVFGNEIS
# Peroxisome proliferator-activated receptor gamma (Homo sapiens), sequence (P37231 whole entry, looked up): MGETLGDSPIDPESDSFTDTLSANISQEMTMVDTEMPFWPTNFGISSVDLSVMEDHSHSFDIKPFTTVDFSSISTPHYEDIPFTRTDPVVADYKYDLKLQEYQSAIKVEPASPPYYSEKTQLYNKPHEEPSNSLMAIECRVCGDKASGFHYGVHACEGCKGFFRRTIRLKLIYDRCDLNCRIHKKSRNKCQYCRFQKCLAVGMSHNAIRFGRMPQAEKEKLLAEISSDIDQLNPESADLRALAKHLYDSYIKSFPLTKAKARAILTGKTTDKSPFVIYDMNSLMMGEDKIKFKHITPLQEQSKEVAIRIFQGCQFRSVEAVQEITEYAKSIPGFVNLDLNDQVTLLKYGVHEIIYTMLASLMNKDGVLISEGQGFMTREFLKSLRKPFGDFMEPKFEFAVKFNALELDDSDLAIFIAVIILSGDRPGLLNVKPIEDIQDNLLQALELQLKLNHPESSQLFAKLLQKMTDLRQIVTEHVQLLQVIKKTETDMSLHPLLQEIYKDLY
# Androgen receptor (Homo sapiens), sequence (P10275 whole entry, looked up): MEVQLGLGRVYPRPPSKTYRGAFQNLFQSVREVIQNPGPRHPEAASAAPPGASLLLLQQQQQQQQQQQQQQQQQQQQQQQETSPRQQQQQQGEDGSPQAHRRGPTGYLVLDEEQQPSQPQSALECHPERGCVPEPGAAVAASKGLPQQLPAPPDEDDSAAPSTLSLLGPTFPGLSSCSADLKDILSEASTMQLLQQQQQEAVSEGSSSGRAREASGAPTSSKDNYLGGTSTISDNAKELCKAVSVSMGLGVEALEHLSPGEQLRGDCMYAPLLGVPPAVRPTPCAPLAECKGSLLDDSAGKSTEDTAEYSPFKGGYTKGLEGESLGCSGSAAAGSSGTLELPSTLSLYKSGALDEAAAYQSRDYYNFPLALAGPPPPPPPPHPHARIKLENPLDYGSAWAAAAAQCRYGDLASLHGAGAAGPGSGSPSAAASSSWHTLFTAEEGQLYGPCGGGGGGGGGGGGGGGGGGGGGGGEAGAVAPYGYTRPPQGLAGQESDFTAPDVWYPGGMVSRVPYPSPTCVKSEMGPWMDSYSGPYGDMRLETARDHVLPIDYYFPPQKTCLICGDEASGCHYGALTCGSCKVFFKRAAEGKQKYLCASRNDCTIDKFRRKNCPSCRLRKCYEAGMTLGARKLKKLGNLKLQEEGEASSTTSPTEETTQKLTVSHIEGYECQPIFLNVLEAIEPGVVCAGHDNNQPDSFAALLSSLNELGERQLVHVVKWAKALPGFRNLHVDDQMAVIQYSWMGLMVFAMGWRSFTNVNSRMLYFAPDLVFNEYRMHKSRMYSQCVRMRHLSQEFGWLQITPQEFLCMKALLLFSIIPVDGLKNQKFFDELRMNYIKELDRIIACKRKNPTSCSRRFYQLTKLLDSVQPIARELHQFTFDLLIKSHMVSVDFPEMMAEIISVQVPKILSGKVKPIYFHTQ
# Glucocorticoid receptor (Homo sapiens), sequence (P04150 whole entry, looked up): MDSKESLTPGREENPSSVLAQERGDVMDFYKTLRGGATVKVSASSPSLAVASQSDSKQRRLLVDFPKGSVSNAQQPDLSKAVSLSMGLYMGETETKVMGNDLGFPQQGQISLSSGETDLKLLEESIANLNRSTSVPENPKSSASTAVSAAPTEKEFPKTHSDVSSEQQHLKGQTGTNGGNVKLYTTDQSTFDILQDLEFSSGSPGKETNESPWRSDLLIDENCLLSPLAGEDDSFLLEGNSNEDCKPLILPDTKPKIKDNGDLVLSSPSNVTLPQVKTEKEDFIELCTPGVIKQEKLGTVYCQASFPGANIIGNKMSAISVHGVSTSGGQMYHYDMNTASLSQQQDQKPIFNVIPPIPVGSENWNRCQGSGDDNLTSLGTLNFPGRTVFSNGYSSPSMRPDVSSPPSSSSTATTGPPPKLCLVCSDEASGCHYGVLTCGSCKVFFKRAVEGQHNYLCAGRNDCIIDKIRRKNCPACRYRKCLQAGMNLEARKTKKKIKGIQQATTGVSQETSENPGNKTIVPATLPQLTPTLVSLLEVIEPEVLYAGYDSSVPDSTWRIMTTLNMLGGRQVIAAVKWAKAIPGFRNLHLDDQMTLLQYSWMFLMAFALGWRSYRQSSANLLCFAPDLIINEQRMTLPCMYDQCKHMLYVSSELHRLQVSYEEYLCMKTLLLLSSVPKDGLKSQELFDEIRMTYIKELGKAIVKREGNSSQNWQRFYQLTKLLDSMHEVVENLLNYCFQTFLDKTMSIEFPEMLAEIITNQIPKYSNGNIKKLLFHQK
# Peroxisome proliferator-activated receptor delta (Homo sapiens), sequence (Q03181 whole entry, looked up): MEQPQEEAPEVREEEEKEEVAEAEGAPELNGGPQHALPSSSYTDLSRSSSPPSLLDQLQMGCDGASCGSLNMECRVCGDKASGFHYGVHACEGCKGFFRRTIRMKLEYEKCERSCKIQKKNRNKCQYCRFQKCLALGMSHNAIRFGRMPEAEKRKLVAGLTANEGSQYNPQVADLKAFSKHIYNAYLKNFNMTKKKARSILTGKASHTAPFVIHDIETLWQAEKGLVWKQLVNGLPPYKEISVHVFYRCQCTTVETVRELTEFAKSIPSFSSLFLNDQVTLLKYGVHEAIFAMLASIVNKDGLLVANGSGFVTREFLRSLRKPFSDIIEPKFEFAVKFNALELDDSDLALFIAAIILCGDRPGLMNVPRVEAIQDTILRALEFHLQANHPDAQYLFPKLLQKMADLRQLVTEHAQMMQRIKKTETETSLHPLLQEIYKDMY
SMILES,Potency [1],activation [2],outcome [3],max response [4] [%],outcome [5],outcome [6],outcome [7],outcome [8],max response [9] [%],activation [10]
Cc1ccc(N)cc1O,inactive,0.383% (inactive),inactive,-0.329,inactive,inactive,inactive,inactive,6.75,
CC(=O)O[C@@H]1CC(C)=C2[C@H]1[C@H](C)CC[C@H]2/C=C(\C)C(=O)O,,9.44% (inactive),inactive,,,inactive,inactive,inactive,12.6,-3.27% (inactive)
CC(=O)O[C@H]1C(=O)[C@@]2(C)[C@H]([C@H](OC(=O)c3ccccc3)[C@]3(O)C[C@H](OC(=O)[C@H](O)[C@@H](NC(=O)c4ccccc4)c4ccccc4)C(C)=C1C3(C)C)[C@]1(OC(C)=O)CO[C@@H]1C[C@@H]2O,50.1 nM (active),,,,,,,inactive,-13.7,-6.87% (inactive)
Nc1ccccc1N,,10.6% (inactive),inactive,-23.4,inactive,inactive,inactive,inactive,12.1,
